Reference: PubChem BioAssay (NCATS)
Several values for one entry are separate records, joined by “and”; a condition that tells them apart may be missing. Equal values may be shown once. Inconclusive results are not listed. Entries that show only a call come without a potency. Activity calls are given as the source filed them. Calls come from the whole dose curve.

Columns and labels:
[1] = Cytotoxicity counterscreen for inhibitors of SARS-CoV-2 cell entry (AID 1645845); note: nearly all actives have a fitted effect of over 50% in size
Summary of the method: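 HEK293-ACE2 cells (Expi293F stably expressing human ACE2) seeded overnight, then compound for 1 h plus 48 h at 37C. Viability as ATP content by luminescence; normalized to wells with cells and media-only wells.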

[2] = Primary qHTS to identify inhibitors of SARS-CoV-2 cell entry (AID 1645846); settings: activity change, negative = inhibition: at 57.1 µM (top of the series) unless noted; note: nearly all actives have a fitted effect of over 45% in size; note: potency is the fitted concentration of half-maximal effect
Summary of the method: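 Inhibition of spike-mediated entry was scored in human ACE2-transfected Expi293F cells. Particles were MLV-pseudotyped with Wuhan-Hu-1 S carrying a 19-aa C-terminal deletion; signal was luciferase after two days, scaled between spike PP and fusion-protein-free PP.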

| Structure (SMILES) | Potency [1] | Potency [2] | activity change, negative = inhibition [2] | outcome [1] |
| --- | --- | --- | --- | --- |
| NC(=O)c1ncn([C@@H]2O[C@H](CO)[C@@H](O)[C@H]2O)c1O | inactive | inactive |  |  |
| COCCOC(=O)C1=C(C)NC(C)=C(C(=O)OC(C)C)C1c1cccc([N+](=O)[O-])c1 (stereo not drawn) | inactive |  | -23.8% |  |
| C=CC(N)CCC(=O)O (stereo not drawn) | inactive | inactive |  |  |
| CC(C)(C(=O)c1cccnc1)c1cccnc1 | inactive | inactive |  |  |
| CC(=O)N(CC(O)CO)c1c(I)c(C(=O)NCC(O)CO)c(I)c(C(=O)NCC(O)CO)c1I (stereo not drawn) | inactive | inactive |  |  |
| NC[C@H]1O[C@H](O[C@H]2[C@H](O)[C@@H](O[C@H]3O[C@H](CO)[C@@H](O)[C@H](N)[C@H]3O)[C@H](N)C[C@@H]2N)[C@H](O)[C@@H](O)[C@@H]1O |  |  | -26.4% [at 5.25 µM] | inactive [at 5.25 µM] |
| NCCNCCNCCN | inactive |  | 2.68% |  |
| COCC(=O)Nc1c(I)c(C(=O)NCC(O)CO)c(I)c(C(=O)N(C)CC(O)CO)c1I (stereo not drawn) | inactive | inactive |  |  |
| OCCc1ccccc1 | inactive | inactive |  |  |
| NS(=O)(=O)c1cc2c(cc1C(F)(F)F)NC(Cc1ccccc1)NS2(=O)=O (stereo not drawn) | inactive | inactive |  |  |
| CC[C@H](C)[C@H](N)C(=O)O | inactive | inactive |  |  |
| COCCCOc1ccnc(CS(=O)c2nc3ccccc3[nH]2)c1C (stereo not drawn) | inactive |  | 1.47% |  |
| CCCCOCCOC(=O)c1cccnc1 | inactive | inactive |  |  |
| CC(C)NCC(O)c1ccc(NS(C)(=O)=O)cc1 (stereo not drawn) | inactive |  | -13.1% and -25% |  |
| O=C(O)CNC(=O)c1ccccc1 | inactive | inactive |  |  |
| CCOC(=O)Oc1ccc(CCNC(=O)[C@H](CCSC)NC(C)=O)cc1OC(=O)OCC | inactive | inactive |  |  |
| Nc1nc(=O)n([C@@H]2CS[C@H](CO)O2)cc1F | inactive |  | -20.7% |  |
| Cc1ccccc1OCC(O)CO (stereo not drawn) | inactive | inactive |  |  |
| O=C(O)C(S)C(S)C(=O)O (stereo not drawn) | inactive | inactive |  |  |
| COc1cnc(NS(=O)(=O)c2ccc(N)cc2)nc1 | inactive | inactive |  |  |
| O=C(O)COc1nn(Cc2ccccc2)c2ccccc12 | inactive | inactive |  |  |
| COc1ccc2cc1Oc1cc3c(cc1OC)CC[N+](C)(C)[C@H]3Cc1ccc(cc1)Oc1c(OC)c(OC)cc3c1[C@@H](C2)[N+](C)(C)CC3 | inactive | inactive |  |  |
| CCC(C(=O)NC(=O)NC(C)=O)c1ccccc1 (stereo not drawn) | inactive | inactive |  |  |
| CNCCCC12CCC(c3ccccc31)c1ccccc12 | inactive | 28.2 µM (active) |  |  |
| CC(C)(C)NCC(O)COc1cccc2c1C[C@H](O)[C@H](O)C2 (stereo partly drawn) | inactive |  | 4.34% |  |
| O=C(OCc1ccccc1)c1ccccc1 | inactive | inactive |  |  |
| CS(=O)(=O)c1ccc([C@@H](O)[C@@H](CF)NC(=O)C(Cl)Cl)cc1 | inactive |  | -26.1% |  |
| CCN(CC)CC#CCOC(=O)C(O)(c1ccccc1)C1CCCCC1 (stereo not drawn) | inactive |  | -28.2% |  |
| CC(C)(Sc1cc(C(C)(C)C)c(O)c(C(C)(C)C)c1)Sc1cc(C(C)(C)C)c(O)c(C(C)(C)C)c1 | inactive | inactive |  |  |
